The list is not random: actives were taken first. Their share in the collection is about 2.4%.
D2 PAM-1 = Beta-Arrestin HTS for Positive Allosteric Modulators of the Human D2 Dopamine Receptor: Potentiators; AID 624464, 2012; D(2) dopamine receptor (Homo sapiens), P14416; potentiation, % (concentration not given with the values); DiscoveRx D2 beta-arrestin cells, luminescence, 90 min; 100% = 57 uM dopamine signal; hit rate 0.23% among 360,000; in the data active = potentiation above about 50%; inconclusive = mostly about 30% to 49%
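PathHunter beta-arrestin assay in DiscoveRx D2 cells. Compounds were added with an EC20 of dopamine (50 nM final) for 90 min at 37 deg C. Luminescence was read 1 h after detection reagent, with 57 uM dopamine as the EC100 control.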
D2 ag-1 = HTS Assay for Allosteric Agonists of the Human D2 Dopamine Receptor: Primary Screen for Agonists; AID 485358, 2010; HEK293 T-REx D2 cells, calcium flux agonist mode; activation, % at 2 µM; hit rate 0.53% among 340,000; D(2) dopamine receptor (Homo sapiens), P14416;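 active = activation over 3 SD above normal in the single-dose calcium agonist read, cut at about 30% in these data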
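Agonism scored from kinetic calcium signal (1 read/sec, 180 s) following compound pin transfer, after a 10 s baseline. Cells: HEK293 Trex line expressing inducible D2 receptor coupled to calcium, dye-loaded after overnight culture at 30 C.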
D2 antagonist = HTS Assay for Allosteric Antagonists of the Human D2 Dopamine Receptor: Primary Screen for Antagonists. D(2) dopamine receptor (Homo sapiens), P14416. HEK293 TREx D2 cells, calcium flux, dopamine EC80. inhibition, % at 10 µM. hit rate 2% among 340,000. AID 485344, 2010; in the data active = inhibition above about 30%; inactive = below that, where a call was filed
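Calcium mobilization kinetics were recorded at 1 s intervals in tetracycline-induced HEK293 T-REx D2 cells, first for 180 s after compound addition and then 180 s after EC80 dopamine.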
D2 ag-2 = Beta-Arrestin HTS for Positive Allosteric Modulators of the Human D2 Dopamine Receptor: Agonists | hit rate 0.084% among 360,000 | AID 624465, 2012 | DiscoveRx PathHunter D2 beta-arrestin, luminescence, 90 min; 100% = 57 uM dopamine signal | activation, % (test concentration not listed) | D(2) dopamine receptor (Homo sapiens), P14416; in the data active = activation above about 40%; inconclusive = between about 15% and that limit
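DiscoveRx PathHunter D2 beta-arrestin cells (2,100/well) attached overnight, then compound-stimulated 90 min at 37 C in HBSS/10 mM HEPES/0.1% Tween-20 buffer; beta-galactosidase complementation read by luminescence after 1 h at ambient temperature. Dopamine 57 uM final (EC100) as control.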
D2 PAM-2 = HTS Assay for Positive Allosteric Modulators of the Human D2 Dopamine Receptor: Primary Screen for Potentiators. D(2) dopamine receptor (Homo sapiens), P14416. HEK293 T-REx D2, calcium flux, EC20 dopamine potentiation. potentiation, % at 10 µM. hit rate 0.34% among 340,000. AID 485347, 2010;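 active = potentiation over 3 SD above the plate norm, cut at about 30% in these data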
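Using a no-wash calcium dye in inducible, force-coupled HEK293 Trex cells expressing D2, we tracked fluorescence each second for 180 s after compound, then for 180 s after EC20 dopamine to detect augmented signalling.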
D3 ag = qHTS of D3 Dopamine Receptor Agonist: D3 Dopamine Receptor B-arrestin Agonist Confirmatory Assay; shares compounds with D2 ag-1; DiscoveRx D3 beta-arrestin cells, luminescence, 90 min; Potency, µM (top dose mostly 76.9 µM), usual class: activators; hit rate 4% among 2,300; AID 720506, 2013; also: nearly all actives have a fitted effect of over 70% in size
Target sequence (P35462 whole entry, looked up): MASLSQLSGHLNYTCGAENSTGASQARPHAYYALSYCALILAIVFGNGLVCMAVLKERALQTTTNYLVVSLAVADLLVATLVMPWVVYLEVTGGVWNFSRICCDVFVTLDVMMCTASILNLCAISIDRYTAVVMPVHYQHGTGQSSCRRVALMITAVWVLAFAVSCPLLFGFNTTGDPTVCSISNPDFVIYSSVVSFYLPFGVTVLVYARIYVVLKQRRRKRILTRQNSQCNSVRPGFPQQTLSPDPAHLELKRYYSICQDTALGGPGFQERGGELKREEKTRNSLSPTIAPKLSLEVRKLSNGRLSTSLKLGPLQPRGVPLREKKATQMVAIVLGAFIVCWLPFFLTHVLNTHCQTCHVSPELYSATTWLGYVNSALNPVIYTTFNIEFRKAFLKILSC
D2 ag-3 = qHTS of D3 Dopamine Receptor Agonist: D2 Dopamine Receptor B-arrestin Agonist Counterscreen | shares compounds with D2 ag-1 | DiscoveRx PathHunter D2 beta-arrestin, luminescence, 90 min; response scale: percent relative to full dopamine signal | Potency, µM (top dose mostly 76.9 µM), actives largely listed as activators | hit rate 5.9% among 2,300 | AID 720507, 2013; also: nearly all actives have a fitted effect of over 70% in size
Numbers stand for hits; 0 = inactive; ? = inconclusive; - = no result shown; ! = repeats disagree. Unless noted, calls follow the shape of the dose curve; as a rule, active = well fitted activation curve with a large enough effect; inconclusive = small, poorly fitted or top-dose-only effect; inactive = flat fitted curve, though single readings scatter.

SMILES	D2 PAM-1	D2 ag-1	D2 antagonist	D2 ag-2	D2 PAM-2	D3 ag	D2 ag-3
CSc1c(CC(=O)NCCO)n(C)c2ccccc12	0	0	0	0	0	-	-
O=C(c1cccs1)N1CCC(C(=O)N2CCN(Cc3ccc4c(c3)OCO4)CC2)CC1	0	68	52	?	0	0	?
C=CCc1ccccc1OCC(O)CN1CCN(c2ccccc2OC)CC1 (centres undefined)	0	0	0	0	0	-	-
O=C(c1cccs1)N1CCN(Cc2cccnc2)CC1	0	60.0	58.8	?	0	0	?
COc1ccc(-n2c(N)cc(=O)nc2SCC(=O)N2CCN(c3ccccc3)CC2)cc1	0	0	0	0	0	0	0
COCc1cc(C)nc(OCC(=O)N/N=C/c2ccc(O)cc2)c1C#N	0	50	0	0	0	0	0
COc1ccc(/C=C/C(=O)Nc2ccc3nc4c(c(Nc5ccc(OC)c(OC)c5)c3c2)CCCC4)cc1	-	0	-	-	0	-	-
CCCCCn1c(=O)c(C(=O)OCC)c(O)c2ccccc21	0	0	0	0	0	-	-
CC(C)c1nc2sc3c(N4CCCCC4)ncnc3c2c2c1CCCC2	-	0	-	-	0	-	-
O=C(NCCNC(=O)c1ccco1)c1ccco1	0	0	0	0	-	-	-
CN(c1ccc(C(=O)N2CCN(Cc3ccccc3)CC2)cc1)S(=O)(=O)c1ccc(Cl)cc1	0	64.6	89.9	?	0	0	?
Cc1ccc2c(c1)c1c(c(=O)n(-c3ccccc3C)c(=O)n1Cc1ccccc1F)n2C	-	0	-	-	0	-	-
Cc1cc(C(F)F)n2nc(C(=O)Nc3cc(C)on3)nc2n1	0	0	0	0	0	0	0
Cc1ccc(S(=O)(=O)N(CC(=O)NCc2ccco2)C2CCCCC2)cc1	0	0	0	0	0	-	-
CCOC(=O)N1CCC(NCCNC(=O)c2cccs2)CC1	0	0	0	0	-	0	0
CCOc1ccc(-c2nc3c(C#N)c[nH]n3c2NC2CCCC2)cc1	-	-	-	-	0	-	-
Cc1nn(-c2ccccc2)c(C)c1C(=O)NCc1cccs1	0	0	0	0	0	-	-
O=C(Cn1cnc2ccccc2c1=O)NCC(=O)N1CCN(Cc2ccc3c(c2)OCO3)CC1	0	48	0	0	0	0	0
OCC(O)CN1CCN(c2ccccc2)CC1 (centres undefined)	0	82	59	0	0	0	0
COC(=O)Cc1ccc(NC(=S)N2CCN(c3cccc(O)c3)CC2)cc1	0	44	0	0	0	28µM	?
O=C(NCc1nnc(SCC(=O)N2CCCC2)o1)c1c(F)cccc1Cl	0	0	0	0	0	-	-
COc1ccc(NC(=O)N2CCCC(c3ccccc3)C2)cc1 (centres undefined)	0	-	-	0	-	0	0
O=C(CCN1CCN(c2ccccc2)CC1)Nc1ccccc1	0	73	53	0	0	0	0
O=C(c1ccccc1)N1CCN(CC#Cc2ccccc2)CC1	0	-	-	0	0	?	0
Cc1ccc(S(=O)(=O)NCCC(=O)NCCCSc2ccccc2)cc1	0	0	0	0	0	0	0
SMILES	D2 PAM-1	D2 ag-1	D2 antagonist	D2 ag-2	D2 PAM-2	D3 ag	D2 ag-3
Cc1ccccc1C(=O)O/N=C(\c1ccccc1)c1ccccn1	0	77	72	?	0	?	?
COc1ccc(C(=O)NCC2OCCc3ccccc32)cc1OC (centres undefined)	0	0	0	0	0	-	-
CN=c1scc(C)n1/N=C/c1ccc(O)c(O)c1O	92.8	40.2	0	51.5	0	39.8µM	0
Brc1cccc(-c2nnn3c2nc(NCc2ccc4c(c2)OCO4)c2ccccc23)c1	-	0	-	-	0	-	-
Fc1ccccc1CN1CCC(Cc2ccccc2)CC1	0	0	0	0	0	-	-
Cc1nc(NCCc2ccccc2)c2nnn(Cc3ccccc3Cl)c2n1	0	0	0	0	0	0	0
CCOC(=O)C1CCCN(C2CCN(Cc3nc(Cc4ccccc4)no3)CC2)C1 (centres undefined)	0	0	34	0	0	0	0
COc1ccc(OC)c(NC(=O)CCN2CCN(C/C=C/c3ccccc3)CC2)c1	0	48.8	0	0	0	0	0
CC(OC(=O)Cn1cnc2ccccc2c1=O)C(=O)NCc1ccccc1 (centres undefined)	0	49	0	0	0	0	0
Cn1cnc(C(=O)N2CCN(c3ccccc3)CC2)c1C(=O)N1CCN(c2ccccc2)CC1	0	0	0	0	0	0	0
OC(CNCc1ccccc1)COCc1ccc(Cl)cc1 (centres undefined)	0	0	0	0	0	-	-
Oc1c(C(c2ccccc2F)N2CCN(c3ccccc3F)CC2)sc2nc(-c3ccco3)nn12 (centres undefined)	-	0	-	-	0	-	-
CSc1ccccc1NC(=O)c1ccc(CN2CCOCC2)cc1	0	0	0	0	0	-	-
CC(CCc1ccc(O)cc1)N1CCC(Oc2ccc(C(=O)N3CCCC3)cc2)CC1 (centres undefined)	0	60	39	0	0	?	0
O=C(C1CCCN1C(=O)c1cccs1)N1CCN(Cc2ccc3c(c2)OCO3)CC1 (centres undefined)	0	63	37	0	0	0	0
O=C(c1ccc2c(c1)N(Cc1ccccc1)C(=O)c1ccccc1S2(=O)=O)N1CCc2ccccc21	-	0	-	-	0	-	-
Cc1cc(=O)n2nc(N3CCC(C(=O)Nc4ccc(Br)c(C)c4)CC3)sc2n1	-	0	-	-	0	-	-
CN1C(=O)Cc2cc(S(=O)(=O)NCc3ccccc3Cl)ccc21	-	-	-	-	0	-	-
Oc1ccc(Br)cc1C=Nc1ccc2c3c(cccc13)CC2	0	0	0	0	0	0	0
Clc1cccc(-n2cc(-c3ccccc3)c3c(N4CCCCC4)ncnc32)c1	-	0	-	-	0	-	-
COc1ccc(-c2nc3n(c(=O)c2C#N)CCS3)cc1	0	-	-	0	-	-	-

Screening data deposited in PubChem BioAssay by National Center for Advancing Translational Sciences (NCATS).
